# a7 integrin act = activators of alpha7 integrin expression for muscular dystrophy; alpha7betagal myoblasts, beta-gal FDG fluorescence, 48 h; Potency, µM (highest dose often 38.3 µM), usual class: activators; 350,000 tested, 0.064% active; AID 624291; also: nearly all actives have a fitted effect of over 60% in size
#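 Alpha7betagal+/- myoblasts (passage 13) were plated 16-24 hr, then exposed to compounds (1:260 dilution of DMSO stock) for 48 hours at 37C. After MPER lysis, β-galactosidase reporter activity was read as FDG fluorescence (ex 480/em 540) after 30 minutes.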
# SW480 rerep = inducers of DNA re-replication in SW480 colon cancer cells | SW480 DNA re-replication, Hoechst DNA content imaging, 48 h | Potency, µM (highest dose often 46.1 µM), most hits filed as activators | 340,000 tested, 1.8% active | AID 624297; also: nearly all actives have a fitted effect of over 55% in size
#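 DNA re-replication was detected as more nuclei of elevated Hoechst intensity after 48 hr exposure to compound (23 nL pinned per well of 250 cells).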
# MCF10A rerep = inducers of DNA re-replication in MCF 10A breast cells; MCF 10A DNA re-replication, Hoechst nuclear intensity, 48 h; Potency, µM (doses to about 46.1 µM), hits mostly activators; 350,000 tested, 2.9% active; AID 624296; also: nearly all actives have a fitted effect of over 50% in size
# Mito fusion yeast = blocks mitochondrial division or promotes mitochondrial fusion. S. cerevisiae fusion-defective mutant growth rescue, CellTiterGlo 48 h. Potency, µM (top dose mostly 46.1 µM), most hits filed as activators. 320,000 tested, 0.23% active. AID 485298; also: nearly all actives have a fitted effect of over 45% in size
#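 Compounds are tested for their ability to restore growth of mitochondrial fusion-defective yeast strains at non-permissive 37C in YPEG medium over 48 hours. Viability is quantified by luciferase luminescence.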
# A-T KAP1 phos = candidate therapy for ataxia-telangiectasia; F2112 A-T fibroblasts, KAP-1 phosphorylation AlphaLISA; neocarzinostatin DNA damage 30 min before lysis; Potency, µM (top dose mostly 57.5 µM), most hits filed as activators; 320,000 tested, 0.19% active; also: nearly all actives have a fitted effect of over 45% in size
#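 hTERT-immortalized A-T patient fibroblasts (F2112), 500 cells/well in OPTI-MEM, 1% FBS, got compounds for 60 min, then NCS for 30 min at 37C. Lysates were then assayed for phospho-KAP-1 by AlphaLISA (anti-pKAP1 donor, anti-KAP1 acceptor beads), 6 hr at 25C.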
# A number is an active result; - = inactive; ? = inconclusive; . = no result given; [ ] = another dose, or the depositor's remark. Hits are enriched below; roughly 4.2% of the tested compounds scored in any of these assays. Calls follow the shape of the dose curve; as a rule, active = well fitted activation curve with a large enough effect; inconclusive = small, poorly fitted or top-dose-only effect; inactive = no such curve, though single readings can be large or run the other way.
SMILES,a7 integrin act,SW480 rerep,MCF10A rerep,Mito fusion yeast,A-T KAP1 phos
Cc1ccccc1CN1C(=O)c2ccccc2S1(=O)=O,-,-,23µM,-,-
CC(C)CC1C(=O)N(Cc2cn(CCC3OCCO3)nn2)CCS(=O)(=O)N1Cc1ccc(-c2ccc(Cl)c(Cl)c2)cc1 (stereo not given),-,.,.,.,.
O=C(NC1CCCC1)c1cccc2c1C(=O)c1ccc(/C=C/c3ccccc3)cc1S2(=O)=O,-,-,-,-,-
COc1ccc(C(=O)/C=C/NCc2ccc(C)cc2)cc1,-,21µM,13µM,.,.
Cc1nn2c(COc3ccc(NC(=O)C(C)C)cc3)nnc2c2ccccc12,-,-,-,-,-
COCCn1c(SCC(=O)NCc2ccco2)nnc1C(C)C,-,-,-,-,-
COc1ccc(-c2oc(=O)c3cc(OC)c(OC)cc3c2C#CC2(O)CCCCC2)cc1,-,-[9.22 µM],2.1µM,.,-
COc1cccc(CNC(=O)c2ccncc2)c1,?,-,-,-,-
Cc1cc(-n2c(SCC(=O)NCc3cccs3)nc3n[nH]c(C)c3c2=N)ccc1Cl,-,-,?,-,-
Cc1cc(C)c(OCCOCCN2CCN(C)CC2)c(Cl)c1,-,-,5.8µM,-,-
O=C1c2cccc3cccc(c23)C(=O)N1CCCN1CCN(c2ccc(F)cc2)CC1,-,-,-,-,-
COCC(C)OC(=O)c1c(N)n(-c2ccc(OC)c(OC)c2)c2nc3ccccc3nc12 (stereo not given),-,-,-,-,-
Cc1c(Cc2ccc3c(c2)OCO3)sc(NC(=O)c2ccccc2)c1C(N)=O,-,-,13µM,-,-
COCCCNC(=O)c1c(N)n(-c2cccc(S(N)(=O)=O)c2)c2nc3ccccc3nc12,-,21µM,18µM,-,-
O=c1oc2ccccc2c(O)c1Cc1cc(Cl)c2cccnc2c1O,-,?,5.8µM,-,-
COc1ccc(NC(=O)CN(C)C(=O)c2ccc(C)c(S(=O)(=O)N3CCCCC3)c2)cc1,-,-,-,.,.
COc1cc2c(cc1OC)C(=O)N1[C@H]3c4cc(C)ccc4OC[C@@H]3[C@H](c3ccccc3)[C@]1(C)C(=O)N2,-,13µM,14.6µM,.,-
CCOC(=O)Nc1ccc2c(c1)N(C(=O)CN(CC)CC)c1ccccc1C=C2,-,-,11.6µM,-,-
COc1ccccc1C(C(=O)NC1CCCC1)N(C(=O)c1csnn1)C1CC1 (stereo not given),-,-,-,3.2µM,-
COc1ccc(CC(=O)Nc2ccc(S(=O)(=O)Nc3ncccn3)cc2)cc1OC,-,16µM,-,-,-
COc1ccccc1Nc1nc(NCc2ccco2)c2ccccc2n1,-,-,23µM,-,-
O=C(NCC(=O)N1CCCC(C(F)(F)F)C1)c1ccc2ccccc2c1 (stereo not given),-,18.4µM,-,-,-
Cc1ccc(-c2csc3ncn(CC(=O)O)c(=O)c23)cc1C,-,?,-,-,-
N=c1c(C(=O)NCc2ccco2)cc2c(=O)n3ccccc3nc2n1C1CCCC1,-,21µM,21µM,-,-
c1ccc(CNc2nc(N3CCN(Cc4ccccc4)CC3)nc3ccccc23)cc1,-,?,7.3µM,-,-
SMILES,a7 integrin act,SW480 rerep,MCF10A rerep,Mito fusion yeast,A-T KAP1 phos
CCC(C(=O)Nc1nccs1)c1ccccc1 (stereo not given),-,-,-,-,-
CC(CCc1ccc(O)cc1)NCCC(c1ccccc1)c1ccccc1 (stereo not given),-,?,-,-,-
Cc1ccc(-c2cc(C(=O)Nc3nn[nH]n3)c3ccccc3n2)cc1,-,-,-,-,-
CCCCc1c(C)c(C#N)c2[nH]c3ccccc3n2c1=O,-,-,18µM,-,-
COc1ccc(NC(=O)CCN2CCN(c3ccc(F)cc3)CC2)cc1,-,-,-,-,-
Cc1ccc(NC(=O)C(C)OC(=O)/C=C/c2ccccc2)cc1S(=O)(=O)N1CCOCC1 (stereo not given),-,-,-,-,-
Cc1ccccc1NC(=O)CSc1cn[nH]n1,-,-,?,-,-
COc1cc(C2NC(=O)NC(c3ccccc3)=C2C(C)=O)cc([N+](=O)[O-])c1O (stereo not given),-,-,-,-,-[11.5 µM]
COc1cc(/C=N/NC(=O)CCC(=O)Nc2ccc(Br)cc2)ccc1O,-,-,-,-,-
O=C(O)c1ccc(NC2=C/C(=N/S(=O)(=O)c3ccccc3)c3ccccc3C2=O)cc1,-,3.3µM,?,-,-
CCCCCCc1cc2cc(C(=O)Nc3cccc(OC)c3)c(=O)oc2cc1O,-,?,?,-,-
COc1cc2c(cc1O)CCN[C@@]21CS[C@H]2c3c(OC(C)=O)c(C)c4c(c3C(COC1=O)N1C2C2c3c(cc(C)c(OC)c3O)CC([C@@H]1O)N2C)OCO4 (stereo not given in full),.,-,-,.,.
Cc1ccc(-c2nc3c(Cl)cc(Cl)cc3c(=O)n2O)cc1,-,-,?,-,-
CN=c1c([N+](=O)[O-])nn(-c2ccc3c(c2)OCCO3)n1O,-,16µM,-,-,-
O=C(O)c1ccccc1N/N=C/C1=C(N2CCOCC2)C(=C\c2ccccc2)/CC1,-,?,?,-,-
CCOc1ccc(Br)cc1C1=CC(=O)C[C@H](c2ccc(OC)cc2)C1,-,7.3µM,2.9µM,?,-
CCOC(=O)c1oc2c(CN3CCN(C)CC3)c(O)c(CC)cc2c(=O)c1-c1nc2ccccc2s1,-,-,-,.,.
Cc1nnc(SCC(=O)N(CC(C)C)c2c(N)n(Cc3ccccc3)c(=O)[nH]c2=O)n1N,-,1.3µM,-,-,-
CCCCC/C(C=O)=C/c1ccccc1,.,-,-,.,.
Cc1nc(Nc2ccccc2O)c2oc3ccccc3c2n1,-,-,-,-,-
COc1cc(OC)c2c(-c3cccc(-c4ccc(N(C)C)cc4)c3)cc(=O)oc2c1,-,4.1µM,?,.,-
Oc1ccccc1N1CCN(c2ncnc3scc(-c4ccccc4)c23)CC1,-,?,21µM,-,-
O=C(Nc1ccc2c(c1)OCCO2)c1ccc2nccnc2c1,-,-,7.31µM,-,-

# Bioassay records: PubChem, National Center for Advancing Translational Sciences (NCATS)
